Among all 5,500 compounds or so, about 2,000 (36%) were called active. About 18% were inconclusive and are not listed. No stated cut-off is given here; in the data, active means normalized growth mostly below about 0.91 (no sharp cut-off); inconclusive means no clear call, values can overlap the other calls; inactive means mostly above about 0.92. The list shows a part of the results.
Assay: chemical genetic growth profiling, strain panel (AID 1159580);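 further: tested at 20 µM; growth read once vehicle control cultures reached saturation at 30 °C; 1 = growth at the plate median or of vehicle wells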
Details: growth OD

Measured: normalized growth

NC(=O)c1ccc[n+]([C@@H]2O[C@H](COP(=O)([O-])OP(=O)(O)OC[C@H]3O[C@@H](n4cnc5c(N)ncnc54)[C@H](O)[C@@H]3O)[C@@H](O)[C@H]2O)c1
inactive: S. cerevisiae deletion strains, locus YJR075W, strain HOC1, stronger effect = lower value 1.02 | S. cerevisiae deletion strains, locus YKL009W, strain mrt4, stronger effect = lower value 0.975 | S. cerevisiae deletion strains, locus YKL068W, stronger effect = lower value 0.987 | S. cerevisiae deletion strains, locus YKL085W, strain MDH1 (second series), stronger effect = lower value 0.986 | S. cerevisiae deletion strains, locus YKL085W, strain MDH1, stronger effect = lower value 0.986 | S. cerevisiae deletion strains, locus YKL160W, strain elf1, stronger effect = lower value 1.06 | S. cerevisiae deletion strains, locus YKL190W, strain CNB1, stronger effect = lower value 0.996 | S. cerevisiae deletion strains, locus YKR001C, strain vps1, stronger effect = lower value 0.997 | S. cerevisiae deletion strains, locus YKR026C, strain gcn3, stronger effect = lower value 1.02 | S. cerevisiae deletion strains, locus YKR091W, strain srl3, stronger effect = lower value 1.02 | S. cerevisiae deletion strains, locus YLL001W, strain dnm1, stronger effect = lower value 1.03 | S. cerevisiae deletion strains, locus YLL026W, stronger effect = lower value 1.02 | S. cerevisiae deletion strains, locus YLL041C, strain sdh2, stronger effect = lower value 1.04 | S. cerevisiae deletion strains, locus YLR027C, strain aat2, stronger effect = lower value 1.03 | S. cerevisiae deletion strains, locus YLR039C, strain RIC1, stronger effect = lower value 0.987 | S. cerevisiae deletion strains, locus YLR058C, strain SHM2, stronger effect = lower value 0.977 | S. cerevisiae deletion strains, locus YLR102C, strain apc9, stronger effect = lower value 0.989 | S. cerevisiae deletion strains, locus YLR113W, strain HOG1, stronger effect = lower value 0.982 | S. cerevisiae deletion strains, locus YLR221C, strain rsa3, stronger effect = lower value 1.04 | S. cerevisiae deletion strains, locus YLR258W, strain gsy2, stronger effect = lower value 1.04 | S. cerevisiae deletion strains, locus YLR262C, strain YPT6 (second series), stronger effect = lower value 1.05 | S. cerevisiae deletion strains, locus YLR262C, strain YPT6, stronger effect = lower value 0.939 | S. cerevisiae deletion strains, locus YLR268W, strain sec22, stronger effect = lower value 1.08 | S. cerevisiae deletion strains, locus YLR320W, strain mms22, stronger effect = lower value 1.03 | S. cerevisiae deletion strains, locus YLR330W, strain CHS5, stronger effect = lower value 0.982 | S. cerevisiae deletion strains, locus YLR342W, strain FKS1 (second series), stronger effect = lower value 0.986 | S. cerevisiae deletion strains, locus YLR342W, strain FKS1, stronger effect = lower value 1.02 | S. cerevisiae deletion strains, locus YLR357W, strain rsc2, stronger effect = lower value 1.05 | S. cerevisiae deletion strains, locus YLR370C, strain arc18, stronger effect = lower value 1.04 | S. cerevisiae deletion strains, locus YLR371W, strain rom2, stronger effect = lower value 0.977 | S. cerevisiae deletion strains, locus YLR384C, strain iki3, stronger effect = lower value 1.04 | S. cerevisiae deletion strains, locus YLR418C, strain cdc73, stronger effect = lower value 1.02 | S. cerevisiae deletion strains, locus YML016C, strain PPZ1, stronger effect = lower value 0.982 | S. cerevisiae deletion strains, locus YML032C, strain rad52, stronger effect = lower value 1.01 | S. cerevisiae deletion strains, locus YML120C, strain ndi1, stronger effect = lower value 1.04 | S. cerevisiae deletion strains, locus YML124C, strain tub3, stronger effect = lower value 0.989 | S. cerevisiae deletion strains, locus YMR058W, strain fet3, stronger effect = lower value 1.04 | S. cerevisiae deletion strains, locus YMR078C, strain ctf18, stronger effect = lower value 0.986 | S. cerevisiae deletion strains, locus YMR125W, strain sto1, stronger effect = lower value 1.06 | S. cerevisiae deletion strains, locus YMR129W, stronger effect = lower value 1.02 | S. cerevisiae deletion strains, locus YMR205C, strain PFK2, stronger effect = lower value 1.04 | S. cerevisiae deletion strains, locus YMR223W, strain ubp8, stronger effect = lower value 0.974 | S. cerevisiae deletion strains, locus YMR231W, strain pep5, stronger effect = lower value 1.04 | S. cerevisiae deletion strains, locus YMR263W, strain SAP30, stronger effect = lower value 1 | S. cerevisiae deletion strains, locus YMR307W, strain GAS1, stronger effect = lower value 0.992 | S. cerevisiae deletion strains, locus YNL067W, strain RPL9B, stronger effect = lower value 1.01 | S. cerevisiae deletion strains, locus YNL071W, strain lat1, stronger effect = lower value 1.03 | S. cerevisiae deletion strains, locus YNL128W, strain TEP1, stronger effect = lower value 0.953 | S. cerevisiae deletion strains, locus YNL153C, strain GIM3, stronger effect = lower value 1.02 | S. cerevisiae deletion strains, locus YNL183C, strain NPR1, stronger effect = lower value 0.969 | S. cerevisiae deletion strains, locus YNL209W, strain ssb2, stronger effect = lower value 1.04 | S. cerevisiae deletion strains, locus YNL233W, strain BNI4, stronger effect = lower value 1.02 | S. cerevisiae deletion strains, locus YNL248C, strain rpa49, stronger effect = lower value 1.07 | S. cerevisiae deletion strains, locus YNL250W, strain rad50, stronger effect = lower value 0.985 | S. cerevisiae deletion strains, locus YNL271C, strain bni1, stronger effect = lower value 0.994 | S. cerevisiae deletion strains, locus YNL298W, strain CLA4, stronger effect = lower value 0.996 | S. cerevisiae deletion strains, locus YNL307C, strain MCK1, stronger effect = lower value 1.01 | S. cerevisiae deletion strains, locus YNL322C, strain KRE1 (second series), stronger effect = lower value 1.03 | S. cerevisiae deletion strains, locus YNL322C, strain KRE1, stronger effect = lower value 0.983 | S. cerevisiae deletion strains, locus YNR049C, strain mso1, stronger effect = lower value 1.02 | S. cerevisiae deletion strains, locus YNR052C, strain pop2, stronger effect = lower value 0.995 | S. cerevisiae deletion strains, locus YOL006C, strain TOP1, stronger effect = lower value 1.01 | S. cerevisiae deletion strains, locus YOL012C, strain htz1 0.903 | S. cerevisiae deletion strains, locus YOL147C, strain pex11, stronger effect = lower value 0.994 | S. cerevisiae deletion strains, locus YOR001W, strain rrp6, stronger effect = lower value 1.05 | S. cerevisiae deletion strains, locus YOR061W, strain CKA2, stronger effect = lower value 0.969 | S. cerevisiae deletion strains, locus YOR069W, strain VPS5, stronger effect = lower value 0.993 | S. cerevisiae deletion strains, locus YOR070C, strain gyp1, stronger effect = lower value 1.02 | S. cerevisiae deletion strains, locus YOR080W, strain dia2, stronger effect = lower value 1.02 | S. cerevisiae deletion strains, locus YOR083W, strain WHI5, stronger effect = lower value 1.06 | S. cerevisiae deletion strains, locus YOR106W, strain vam3, stronger effect = lower value 1.07 | S. cerevisiae deletion strains, locus YOR136W, strain idh2, stronger effect = lower value 0.991 | S. cerevisiae deletion strains, locus YOR144C, strain elg1, stronger effect = lower value 0.991 | S. cerevisiae deletion strains, locus YOR184W, strain ser1, stronger effect = lower value 1 | S. cerevisiae deletion strains, locus YOR231W, strain MKK1, stronger effect = lower value 0.999 | S. cerevisiae deletion strains, locus YOR265W, strain rbl2, stronger effect = lower value 1.02 | S. cerevisiae deletion strains, locus YOR270C, strain vph1, stronger effect = lower value 1.14 | S. cerevisiae deletion strains, locus YOR290C, strain snf2, stronger effect = lower value 1.07 | S. cerevisiae deletion strains, locus YOR316C, strain cot1, stronger effect = lower value 0.988 | S. cerevisiae deletion strains, locus YPL051W, strain arl3, stronger effect = lower value 1.05 | S. cerevisiae deletion strains, locus YPL055C, strain LGE1, stronger effect = lower value 0.997 | S. cerevisiae deletion strains, locus YPL078C, strain atp4, stronger effect = lower value 1.08 | S. cerevisiae deletion strains, locus YPL106C, strain sse1, stronger effect = lower value 1.04 | S. cerevisiae deletion strains, locus YPL240C, strain hsp82, stronger effect = lower value 1.01 | S. cerevisiae deletion strains, locus YPL241C, strain CIN2, stronger effect = lower value 0.984 | S. cerevisiae deletion strains, locus YPL256C, strain CLN2, stronger effect = lower value 0.961 | S. cerevisiae deletion strains, locus YPR119W, strain clb2, stronger effect = lower value 0.993 | S. cerevisiae deletion strains, locus YPR141C, strain kar3, stronger effect = lower value 0.991 | S. cerevisiae deletion strains, locus YPR163C, strain tif3, stronger effect = lower value 1 | S. cerevisiae deletion strains, locus YPR167C, strain met16, stronger effect = lower value 0.998 | S. cerevisiae deletion strains, strain wtn01, stronger effect = lower value 1.03 | S. cerevisiae strains, strain wild type, stronger effect = lower value 0.993

Reference: PubChem BioAssay AID1159580 (chemical genetic matrix, 2015)
